Screening data as filed in PubChem BioAssay.
TDP1 block: qHTS Assay for Inhibitors of Tyrosyl-DNA Phosphodiesterase (TDP1). hit rate 0.28% among 350,000. Tyrosyl-DNA phosphodiesterase 1 (Homo sapiens), Q9NUW8. recombinant TDP1, AlphaScreen DNA substrate cleavage. Potency, µM (highest dose often 130 µM), without a hit: at the top dose activity change, negative = inhibition, hits mostly inhibitors. AID 485290, 2010; note: potency is the fitted concentration of half-maximal effect; nearly all actives have a fitted effect of over 40% in size
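Tdp1 1 nM final; 15 min RT w/ cpd; substrate 15 nM, 5 min; beads 10 ug/ml, 10 min; AlphaScreen read. Neg ctrl: no enzyme.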
PI4K2A inh: qHTS for small molecular inhibitors of PI4K2A; Phosphatidylinositol 4-kinase type 2-alpha (Homo sapiens), Q9BTU6; purified PI4K2A, ADP-Glo luminescence, 1 h; active compounds read low; activity change, negative = inhibition, % at 76.9 µM; hit rate 0.13% among 420,000; AID 1346378, 2018; in the data active = activity change below about -50%; inconclusive = mostly about -30% to -49%;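 note: -100% = wells without enzyme as full effect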
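ADP-Glo luminescence measured ADP generated by PI4K2A enzyme (4 ug/mL before mixing) with 1.2 mM PI substrate (pre-mix) and 300 microM ATP (pre-mix). Tris pH7.5 buffer with MgCl2, Triton X-100; 1 h reaction at ambient temperature.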
Tb PFK block: qHTS Assay to Find Inhibitors of T. brucei phosphofructokinase | ATP-dependent 6-phosphofructokinase (Trypanosoma brucei brucei), O15648 | T. brucei PFK, ADP-Glo luminescence | Potency, µM (top dose mostly 57.5 µM), inactives show top-dose activity, negative = inhibition, actives largely listed as inhibitors | hit rate 0.17% among 330,000;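 note: potency is the fitted concentration of half-maximal effect; 0% = uninhibited 1x PFK enzyme wells and -100% = no-enzyme wells; nearly all actives have a fitted effect of over 60% in size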
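PFK 1.25 nM, F6P 0.5 mM, ATP 0.1 mM, 0.1 M TEA pH 8.0, 5 mM MgCl2, 0.01% Tween20, 0.1% BSA; 45 min RT. ADP-Glo readout. qHTS titration up to 57 uM; curves fitted, compounds curve-classed.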
PGK inhibitor: qHTS Assay to Find Inhibitors of Phosphoglycerate Kinase | Potency, µM (series often up to 57.5 µM), inactives show top-dose activity change, negative = inhibition, most hits filed as inhibitors | AID 602233, 2012 | PGK/GAPDH coupled, Kinase-Glo luminescence, 60 min | hit rate 0.043% among 380,000; note: potency is the fitted concentration of half-maximal effect; nearly all actives have a fitted effect of over 60% in size
Target sequence (P07378 whole entry, looked up): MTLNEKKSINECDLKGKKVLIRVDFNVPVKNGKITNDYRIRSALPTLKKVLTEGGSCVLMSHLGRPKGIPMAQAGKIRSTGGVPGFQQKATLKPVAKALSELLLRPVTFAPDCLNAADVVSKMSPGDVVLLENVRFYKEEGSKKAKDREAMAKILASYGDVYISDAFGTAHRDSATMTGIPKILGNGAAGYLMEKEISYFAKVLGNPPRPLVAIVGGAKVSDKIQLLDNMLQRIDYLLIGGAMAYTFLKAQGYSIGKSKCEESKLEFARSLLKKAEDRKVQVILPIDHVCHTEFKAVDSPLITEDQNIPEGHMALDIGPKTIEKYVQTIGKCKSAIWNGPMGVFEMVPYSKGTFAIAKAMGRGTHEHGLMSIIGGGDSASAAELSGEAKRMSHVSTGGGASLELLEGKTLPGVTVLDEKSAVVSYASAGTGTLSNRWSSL
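Recombinant glycosomal PGK reaction used 1,3-bisphosphoglycerate generated in-well by GAPDH (100nM final) in 100mM TEA pH 7.6, 5mM MgCl2, 0.01% Tween-20. After 60 minutes at room temperature, ATP was read by Kinase-Glo Plus luminescence end-point.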
APE1 inh: qHTS Assay for Inhibitors of the Human Apurinic/apyrimidinic Endonuclease 1 (APE1) | recombinant APE1, TAMRA/BHQ-2 abasic DNA cleavage fluorescence | Potency, µM (top dose mostly 65.8 µM), for inactives: top-dose activity change, negative = inhibition, usual class: inhibitors | hit rate 0.35% among 350,000 | AID 2517, 2012;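 note: potency is the fitted concentration of half-maximal effect; plate controls were vehicle for no effect and reference inhibitor for full effect; nearly all actives have a fitted effect of over 55% in size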
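Quantitative HTS: incision of a TAMRA/BHQ-2 double-stranded substrate bearing a tetrahydrofuran abasic site by 0.75 nM APE1 raises fluorescence. Substrate 50 nM final, added after 15 min compound preincubation at room temperature; progress as third-minus-first kinetic read difference.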
FEN1 inh: qHTS Assay for the Inhibitors of Human Flap endonuclease 1 (FEN1); AID 588795, 2011; Potency, µM (top dose mostly 114 µM), for the others: at the top dose activity change, negative = inhibition, usual class: inhibitors; Recombinant FEN1 flap cleavage, fluorescence, 15 min; hit rate 0.35% among 390,000; note: potency is the fitted concentration of half-maximal effect; nearly all actives have a fitted effect of over 65% in size
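Steps: FEN1 (10 nM) dispensed; compound added by pin tool; 15 min at room temperature; substrate added to 50 nM final; reads at 0 min and 15 min; data normalized and fitted (four-parameter Hill).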
* = called active by the depositor; i = inactive; ? = inconclusive; nt = no result shown; ! = not confirmed by another sample; [ ] = dose if it differs, or a comment. Shown are actives, neighbours in structure and some others; about 0.8% of the full set was active somewhere. Unless noted, calls come from the whole dose curve; as a rule, active = well fitted curve in the direction sought with a large enough effect; inconclusive = small, poorly fitted or top-dose-only effect, or another doubt; inactive = no such curve, though single readings can be large; an effect the other way counts as inactive or inconclusive. Unless noted, % is set by controls: 0 for no effect and ±100 for the full control effect.

SMILES	TDP1 block	PI4K2A inh	Tb PFK block	PGK inhibitor	APE1 inh	FEN1 inh
COc1cc(/C=N/Nc2nc3ccccc3s2)cc([N+](=O)[O-])c1O	?	-5.3	1.0%	?	7.5%	44.7µM*
O=C(/C=C/c1ccc(Br)o1)OCc1nc2ccsc2c(=O)[nH]1	nt	?	?	?	?	79.4µM*
Cc1cc(N)n2nc(-c3ccccc3)cc2n1	5.4%	-53.7*	-15.5%	?	4.1%	-2.2%
[O-][n+]1c2ccccc2[n+]([O-])c2cc(O)ccc21	nt	-3.8	-6.4%	?	18.9µM*	?
COc1cc2sc3cc(NCc4ccc(C)o4)ccc3c(=O)c2cc1OC	5.0%	-2.6	8.7%	-5.4%	-15.4%	31.6µM*
NC(=O)C(=O)N/N=C/c1c2ccccc2cc2ccccc12	-8.8%	-4.9	1.3%	1.5%	-2.3%	25.1µM*
CNC(=O)c1c(I)c(NC(C)=O)c(I)c(C(=O)O)c1I	nt	4.2	nt	nt	nt	nt
c1ccc2c(-c3cncc4ccccc34)cncc2c1	nt	4.6	nt	-7.3%	nt	-4.4%
COc1cc2sc3cc(NCC[C@@H]4CCCN4C)ccc3c(=O)c2cc1OC	-2.8%	-3.1	2.6%	2.5%	?	22.4µM*
O=C(CSc1nc2ccccc2c2nc(-c3ccccc3)nn12)Nc1ccc(F)cc1	9.3%	0.0	nt	-7.0%	nt	2.5%
Cc1ccc(-c2nc3ccccc3o2)cc1NC(=S)NC(=O)/C=C/c1ccco1	7.0%	6.0	-2.7%	1.5%	-5.5%	-8.0%
CCCn1c(-c2ccncc2)n[nH]c1=S	nt	-0.6	-1.7%	5.4%	1.6%	-1.3%
O=c1cc(-c2ccc(O)c(O)c2)oc2cc(OC3OC(CO)C(O)C(O)C3O)cc(O)c12 (configuration not stated)	7.8%[56.1 µM]	nt	nt	nt	?	nt
O=[N+]([O-])c1ccc(CN2CCOCCOCCN(Cc3ccc([N+](=O)[O-])cc3Cl)CCOCC2)c(Cl)c1	nt	3.0	nt	nt	nt	nt
COc1ccc(CNC(=O)COC(=O)c2cc(-c3ccco3)nc3ccccc23)cc1	-11.7%	nt	-21.3%	nt	20µM*	nt
O=C(O)c1ccccc1NS(=O)(=O)c1ccc(NNC(=S)Nc2ccc(OC(F)F)cc2)c([N+](=O)[O-])c1	11.0%	-17.7	?	-23.3%	13.1%	?
O=C(c1cc2ncc(Br)cn2n1)N1CCN(C(=O)c2ccco2)CC1	22.4µM*	-3.6	?	-12.8%	-1.9%	10.8%
COc1ccc(OC)c(CCNC(=O)Cn2sc3nc(C)cc(C)c3c2=O)c1	11.8%	nt	2.39µM*	nt	?	nt
CCn1c(COc2ccc(C)cc2)nnc1SCC(=O)Nc1ccccc1-c1ccccc1	nt	-3.9	nt	nt	nt	nt
CC(=O)C1=C(O)C(=O)N(Cc2ccccc2)C1c1ccc(N(C)C)cc1 (configuration not stated)	nt	2.3	1.1%	-1.9%	-3.7%	17.8µM*
C#CCOCCOCCOCCNc1nc(N2CCN(C(=O)CCCCCCCCCCNC(=O)Cn3cc(C[C@@H](C)O)nn3)CC2)nc(N2CCN(C(=O)CCCCCCCCCCNC(=O)[C@H](CCCCN)n3cc(C[C@@H](C)CC)nn3)CC2)n1	nt	-5.2	?	-8.5%	16.9%	50.1µM*
N#C/C(=C1\SCC(c2ccccc2Cl)S1)n1ccnc1 (configuration not stated)	nt	-2.6	nt	nt	nt	nt
Cc1ccc(S(=O)(=O)Nc2cc(C)c(O)cc2C)cc1	4.3%	4.1	-6.1%	2.4%	-0.2%	-10.6%
N[C@H](C(=O)O)[C@@H](O)c1ccc(O)c(O)c1	nt	-11.9	nt	nt	nt	nt
CCc1ccc(Nc2ccc3nonc3c2[N+](=O)[O-])cc1	nt	-11.2	nt	-6.4%	nt	12.4%
